# Vif-APOBEC3F blk = blocks the Vif interaction with APOBEC3F | HeLa A3F-eYFP + Vif (tagged APOBEC3F with the HIV-1 protein that degrades it), YFP fluorescence increase | Potency, µM (series often up to 46.1 µM), without a hit: at the top dose activity, negative = active | 390,000 tested, 0.2% active | AID 602313; further: potency means the concentration at half of the fitted maximal effect; % of control where 0% means no effect; nearly all actives have a fitted effect of over 65% in size
#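 HeLa cells stably expressing A3F-eYFP plus Vif, plated and incubated overnight at 37 deg C, then exposed to compounds overnight at 37 deg C. Blocked degradation read as raised yellow fluorescence (Ex 488/Em 500-530).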
# TRPML1 ag = activates the human TRPML1 channel. Q9GZU1. TRPML1-expressing cells, Ca2+ dye fluorescence, FDSS. activation, % (no concentration beside the values). 410,000 tested, 0.12% active. AID 624414; in the data active means activation above about 50%; inconclusive means mostly about 30% to 49%; further: 0% is about no effect
#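 Tet-induced TRPML1-DL cells, 1,500 per well, cultured overnight, were loaded with a no-wash Ca2+ dye for 45–90 min. Calcium fluorescence was recorded on the FDSS for 110 s after compound addition, before the EC80 agonist (4 uM 54-4) was added.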
# TRPML1 blocker = human mucolipin-1 channel inhibition; TRPML1-inducible cells, Ca2+ dye fluorescence, FDSS; hits give low values; inhibition of EC80 agonist-evoked calcium signal; activity change, negative = inhibition, % (concentration not given with the values); 390,000 tested, 0.02% active; AID 624415; in the data active means activity change below about -50%; inconclusive means between about -30% and that limit;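 further: stimulus is agonist 54-4 at its EC80 concentration; on the % scale 0 is the no-effect control and ±100 the full control effect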
#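 Calcium fluorescence in TRPML1-DL cells induced overnight with Tet: a 110 s read after compound pin addition, then a 110 s antagonist read after challenge with 54-4 at 4 uM final (EC80).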
# PINK1 expr mod = modulators of PINK1 expression | AID 624263 | 410,000 tested, 0.2% active | Potency, µM (series often up to 76.6 µM), for the others: at the top dose activation (PINK1 increase), most hits filed as activators | PINK1 immunofluorescence, high-content cytometry, 24 h; active means well fitted activation curve with a large enough effect; inconclusive means small, poorly fitted or top-dose-only effect; cell line not stated here; further: potency means the concentration at half of the fitted maximal effect; % of control where 0% means no effect; nearly all actives have a fitted effect of over 65% in size
#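 Decision-based qHTS: stable cells, 24 h exposure to five compound concentrations, CCCP as control. Fixed cells stained for PINK1 plus nuclear, mitochondrial and cell markers, cytometer read.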
# Vif-APOBEC3G blk = inhibitors of Vif-APOBEC3G interaction; Q9HC16; HeLa A3G-eYFP + Vif (tagged APOBEC3G with the HIV-1 protein that degrades it), YFP fluorescence, overnight; Potency, µM (doses to about 46.1 µM), for the others: at the highest dose activity, negative = active, hits mostly inhibitors; 410,000 tested, 0.076% active; AID 602310; further: potency means the concentration at half of the fitted maximal effect; on the % scale 0 is the no-effect control and ±100 the full control effect; nearly all actives have a fitted effect of over 60% in size
# Target sequence (Q9HC16 whole entry, looked up): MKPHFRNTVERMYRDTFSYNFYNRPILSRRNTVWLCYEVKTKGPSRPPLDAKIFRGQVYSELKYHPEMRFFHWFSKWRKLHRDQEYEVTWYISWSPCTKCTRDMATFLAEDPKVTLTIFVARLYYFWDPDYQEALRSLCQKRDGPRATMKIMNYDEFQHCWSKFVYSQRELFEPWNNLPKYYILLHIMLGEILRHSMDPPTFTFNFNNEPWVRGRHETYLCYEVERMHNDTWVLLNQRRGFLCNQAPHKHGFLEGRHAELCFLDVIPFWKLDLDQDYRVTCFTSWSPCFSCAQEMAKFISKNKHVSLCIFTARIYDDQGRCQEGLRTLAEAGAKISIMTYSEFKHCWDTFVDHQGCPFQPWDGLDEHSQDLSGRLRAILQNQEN
#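 HeLa cells stably expressing Vif and C-terminally eYFP-tagged A3G, seeded overnight at 37 deg C, then exposed to compound by pintool overnight at 37 deg C. Rise in yellow fluorescence (Ex 488/Em 500-530, Acumen) marks blocked Vif-driven A3G degradation.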
# An asterisk follows results filed as active; ? = inconclusive; · = no result shown; [ ] = remark or other dose. This is a sample that favours compounds with a hit; in the whole collection about 0.52% have one here. Unless noted, the call rests on the fitted dose curve; in most records, active means well fitted curve in the direction sought with a large enough effect; inconclusive means small, poorly fitted or top-dose-only effect, or another doubt; inactive means no such curve, though single readings can be large; an effect the other way counts as inactive or inconclusive.
SMILES,Vif-APOBEC3F blk,TRPML1 ag,TRPML1 blocker,PINK1 expr mod,Vif-APOBEC3G blk
CCOC(=O)/C(C#N)=C\C=C1C=CN(C)C=C1,22.4µM*,26.2,0.1,17.7%,?
CN(C)c1cc2c3ccccc3n(C)c2cc1N,-3.2%,-0.3,-0.5,-0.1%,-15.8%
N#CC(=Cc1ccccn1)c1nc(-c2ccc(Cl)cc2)cs1,?,1.1,1.1,10.2%,5.62µM*
COc1cccc(NC(=O)c2sc3nc(C)c(C(=O)Nc4ccc(C)cc4C)c(-c4ccco4)c3c2N)c1,?,5.1,4.4,2.7%,-21.4%
NC(=O)C1=CC2C3C=CC2(O)C(=O)OC3O1 (centres undefined),2.0%,-0.3,6.8,-4.4%,-14.7%
O=C(Cc1ccc([N+](=O)[O-])cc1)N/N=C/c1ccc([N+](=O)[O-])o1,-6.1%,0.7,0.9,35.5µM*,-13.9%
COC(=O)c1ccc(-c2ccc(OC)c(C3C4C=CCC(C)C4C(=O)N3Cc3ccccc3)c2)cc1 (centres undefined),·,0.6,15.8,·,-1.6%
CN(C)c1ccc(/C=C/c2nccc3ccccc23)cc1,·,?,·,0.3%,11.2µM*
COc1cccc(/C=N/NC(=O)c2cc3c(OC)c(OC)ccc3[nH]2)c1OC,4.9%,2.5,-18.3,15.1%,3.98µM*
Cc1ccc2cc3c(N)[nH]nc3nc2c1,-7.7%,2.2,-6.6,-0.6%,-13.0%
C#CCNC(=O)C[C@@H]1C[C@@]2(C(=O)OCC)CCCC=C2N(Cc2ccc3c(c2)OCO3)C1=O,·,63.0*,·,-0.5%,·
CCN(c1ccc(NC(=O)COC(=O)CCc2cc(OC)c(OC)c(OC)c2)cc1)C(C)C,-2.0%,1.3,-6.3,1.2%,-3.5%
Cc1ccc(S(=O)(=O)N2CCc3ccccc3C2CN2C(=O)c3ccccc3C2=O)cc1 (centres undefined),5.5%,87.5*,-19.1,-1.3%,4.0%
CC(C)CN(CC(C)C)c1ccc(/C=C/c2nc3ccccc3s2)cc1,·,1.6,·,0.9%,2.3%
CN(C)c1ccc(/C=C/c2ccnc3cc(Cl)ccc23)cc1,·,105.4*,·,4.4%,?
CCOc1ccc2nc(NC(=O)c3nc(SC(C)C)ncc3Cl)sc2c1,5.01µM*,-0.5,0.2,?,1.8%
Cc1ccc(C(=O)NCCn2c(N)c(C#N)c3nc4ccccc4nc32)cc1,22.4µM*,-1.4,-8.8,?,?
CCN(CC)c1ccc(C=NNc2ccc([N+](=O)[O-])cn2)cc1,3.55µM*,12.4,20.4,24.1%,?
Cc1nc(C)c(C(=O)Nc2ccc(Oc3ccccc3)cc2)o1,-5.2%,1.0,35.5,5.62µM*,3.3%
CN(C)c1ccc(/C=C/c2cncc3ccccc23)cc1,·,-0.5,·,0.0%,0.8%
CNc1ccc2c3c(cccc13)C(=O)N(C)C2=O,-24.1%,78.3*,-13.4,0.6%,7.1%
COc1ccc(/C=C/C(=O)Nc2ccc(OC)cc2[N+](=O)[O-])cc1,?,-0.1,-19.2,44.7µM*,-28.3%
Cn1c(N)c(-c2ccccc2)c2ccc([N+](=O)[O-])cc2c1=O,?,83.3*,-2.6,1.6%,8.91µM*
COC(=O)c1sccc1NC(=O)c1ccc2c(c1)OCO2,0.7%,-0.5,-5.0,6.2%[38.3 µM],1.6%
CCCCn1c(NCc2cc(C)ccc2O)nc2ccccc21,-11.0%,0.0,-4.2,15.8µM*,-7.6%
SMILES,Vif-APOBEC3F blk,TRPML1 ag,TRPML1 blocker,PINK1 expr mod,Vif-APOBEC3G blk
N#C/C(=C\c1ccc(C(=O)O)cc1)c1nc2sc3c(c2c(=O)[nH]1)CCCC3,?,8.6,2.7,31.6µM*,?
CC1=C(C(=O)N(C)C)CC(CC(=O)NCCCCc2ccccc2)C(=O)N1Cc1ccc(C(C)(C)C)cc1 (centres undefined),-19.7%,-0.4,0.2,12.9%,-0.3%
Cn1c2ccccc2c2ccc3c(c21)C(=O)C=CC3=O,11.2µM*,1.2,-6.9,-2.9%,-5.9%
CC(NC(=O)/C(=C/c1ccc(OC(F)F)cc1)c1ccccc1)c1ccccc1 (centres undefined),6.9%,6.5,52.4,44.7µM*,-4.7%
NC(=O)c1sc2nc3c(c(-c4ccco4)c2c1N)CCCC3,-6.9%,0.7,-6.2,-0.2%,3.6%
COc1ccc(/C=C(\C#N)C(=O)NCC2CCCO2)cc1OC (centres undefined),3.9%,-0.6,-13.9,-0.7%,1.0%
COC(=O)C[C@@H]1C[C@H]2c3cc(NC(=O)Nc4ccccc4F)ccc3O[C@H]2[C@H](CO)O1,-6.7%,-0.7,0.1,2.9%,-12.2%
Cc1cccc(OC(C)C(=O)Nc2nonc2-c2ccc(Br)cc2)c1C (centres undefined),·,2.2,15.9,17.9%,·
Cc1ccc(/C=C(\C#N)C(=O)Nc2ccc(Br)cc2)o1,·,0.4,0.1,10.2%,·
CC1CC=CC2C1C(=O)N(Cc1ccccc1)C2c1ccc(-c2ccoc2)cc1F (centres undefined),·,2.1,67.9,·,-13.3%
Cc1cc(C)c2oc(-c3cccc(NC(=O)COc4ccc(Cl)cc4C)c3C)nc2c1,·,0.2,·,0.4%,-2.6%
O=C(CSc1nnc2ccc(-c3ccccn3)nn12)Nc1ccccc1F,2.4%,0.0,3.8,17.6%,5.3%
Cc1cc(N2CCOCC2)nc(NCc2ccccc2)n1,-5.0%,79.9*,-6.7,·,0.9%
Cc1cccc(NC(=O)N2CC=C(c3c[nH]c4ccccc34)CC2)c1C,11.2µM*,3.5,-7.4,-0.4%,?
COc1ccc(C=NNc2ccc([N+](=O)[O-])cn2)cc1,?,0.4,1.5,11.2µM*,0.5%
CC(Oc1ccccc1F)C(=O)NNC(=O)CCNC(=O)c1ccccc1Cl (centres undefined),-6.3%,0.0,-12.8,-1.9%,2.2%
COc1ccc(Cn2c(=O)c3oc4ccccc4c3n(Cc3ccccc3)c2=O)cc1,1.0%,1.8,-29.9,-0.5%,-1.9%
Cc1ccc(OC(C)C(=O)Nc2nonc2-c2ccc(Br)cc2)cc1C (centres undefined),·,0.9,12.5,22.4µM*,·
Cc1onc(-c2c(F)cccc2Cl)c1C(=O)Nc1nnc(C(F)(F)F)s1,-9.8%,0.3,-13.1,15.8µM*,-8.8%
COC(=O)c1ccccc1NC(=O)Cn1cc(S(=O)(=O)Cc2ccccc2F)c2ccccc21,-0.8%,-0.2,-23.6,-2.1%,2.9%
COc1cccc(C#Cc2c(C=O)n(C)c3ccccc23)c1,-26.4%,0.8,14.8,39.8µM*,-16.2%
CN(C)Cc1c(O)ccc2cc(-c3nc4ccccc4n3C)c(=O)oc12,18.8%,6.7,-10.1,-0.2%,1.0%
Cc1cc(OC(=O)c2cccs2)ccc1C(C)C,-14.1%,-0.4,-15.4,?,0.7%

# Screens: PubChem, National Center for Advancing Translational Sciences (NCATS)
